Our source for the inhibition values is PubChem BioAssay AID2313 (Broad Institute, 2010).

Screen size: about 22,000 compounds; about 460 (2.1%) were called active. Roughly 2% stayed inconclusive and do not appear here. This is one part of a sample in which actives are shown more often than they occur. Unmarked numbers belong to inactive results.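 Rule for the calls: active = mean inhibition across valid replicates above about 65% (limit read from the data); inconclusive = mean under the limit, yet half or more replicates past it; inactive = the rest.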

This experiment in a line: Hedgehog pathway signaling inhibitors, primary screen, luminescence, Shh-LIGHT2 cells, Gli-luciferase (AID 2313).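 Note: pathway switched on by Shh-conditioned medium diluted 1 in 25 in low serum.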 As to conditions: Shh-LIGHT2 Gli-luciferase reporter, 30 h; stronger effect = higher value.
Regarding `c1ccc2c(c1)[I+]c1ccccc1-2`, the inhibition is 88.8% (active).

Regarding `C=CC(C)(C)c1cc2cc3c(cc2oc1=O)O[C@H](C(C)(C)O)C3`, the inhibition was -36.2%.

As for `C[C@@H]1O[C@@H](O[C@@H]2C=C3CC[C@@H]4C(C[C@@H](O)[C@]5(C)[C@@H](c6ccc(=O)oc6)CC[C@]45O)[C@@]3(C)CC2)[C@H](O)[C@H](O)[C@H]1O[C@@H]1O[C@H](CO)[C@@H](O)[C@H](O)[C@H]1O` (stereo not given in full), the inhibition is -37.6%.

Consider `CC=C1CN2C3CC1C1(C(=O)OC)C2CC2(c4ccccc4N(C)C32)C1O` (stereo not given), for which the inhibition was 11.9%.

`CCCCC/C=C\C/C=C\C/C=C\CCCCCCC(=O)NCCO`: the inhibition was -2.94%.

For `CN(C)C(=O)Oc1cc(OC(=O)N(C)C)cc(C(O)CNC(C)(C)C)c1` (stereo not given), the inhibition is 33.4%.

In the case of `CC(C)[C@@]1(NC(=O)[C@@H]2CC3c4cccc5[nH]cc(c45)C[C@H]3N(C)C2)O[C@@]2(O)[C@@H]3CCCN3C(=O)[C@H](Cc3ccccc3)N2C1=O` (stereo not given in full), the inhibition was 21.5%.

As for `CCCCC/C=C\C/C=C\C/C=C\C/C=C\CCCCCC(=O)NCCO`, the inhibition is -36.6%.

On to `COc1c(C(C)C)cc2c(c1O)[C@@]1(C(=O)O)CCCC(C)(C)C1CC2` (stereo not given in full), for which the inhibition was -14.7%.

As to `CCCCCCCCCCCCCC(=O)O[C@@H]1[C@@H](C)[C@@]2(O)[C@@H](C=C(CO)C[C@]3(O)C(=O)C(C)=C[C@@H]23)[C@@H]2C(C)(C)[C@]12OC(C)=O`, the inhibition is 87% (active).

Turning to `C[C@H]1CCC/C=C/C2C[C@H](O)C[C@H]2[C@H](O)/C=C\C(=O)O1` (stereo not given in full), the inhibition is 107% (active).

`CC(C)Nc1nc(Cl)nc(NC(C)C)n1`: the inhibition was -55.8%.

Turning to `CC(C)c1c(CN(C)C(C)Cc2ccccc2)n(C)n(-c2ccccc2)c1=O` (stereo not given), the inhibition was -38.5%.

As for `O=C(c1ccccc1)C12CN3CN(CN(C3)C1)C2`, the inhibition is -5.62%.

Take `COC(/C=C/CC/C=C/C(=O)O)C(O)C(C)C(O)/C(C)=C/C(C)C(=O)CCCC1CC(=O)NC(=O)C1` (stereo not given): the inhibition was -22.8%.
